From PubChem BioAssay AID741 (SRMLSC, 2007) come the findings set out here.

Results filed as inconclusive are left out. Calls of active or inactive are those of the source. No stated cut-off is given here; in the data, active means toxicity enhancement factor above about 0.054; inconclusive means between about 0.00067 and that limit; inactive means weaker than that.

A short description of this assay: MRP-overexpressing cell chemosensitization – dose response (AID 741). The following applies: MRP-overexpressing cells, viability with/without cytotoxic drug; slope difference: measured here: slope difference tox minus reversal, stronger effect = higher value; toxicity enhancement factor: stronger effect = higher value; viability: measured here: viability series, compound alone, at 10 µM, stronger effect = lower value.

On to `O[C@H]1[C@H](O)[C@@H](O)CN2CC[C@H](O)[C@H]12`, for which the slope difference was -0.39; the toxicity enhancement factor is -0.0036 (inactive); the viability (commonly a read-out of living cells in per cent, often relative to untreated cells) stood at 98.5%.
The corresponding values for `O=C1CCCC2C3CCCN4CCCC(CN12)C34` (stereo unspecified) are -0.494, -0.0048 (inactive) and 94.7%.
